Vaccinia mCherry: inhibitors of vaccinia virus infection (mCherry reporter signal). Vaccinia virus mCherry reporter infection, fluorescence. Potency, µM (top dose mostly 36.5 µM), without a hit: at the top dose activity change, negative = inhibition, hits mostly inhibitors. hit rate 0.63% among 310,000; calls by dose curve; tested in A549 cells; also: potency is read from the fitted curve at half-maximal effect; % is scaled to controls: 0 for no effect and ±100 for the full control effect; nearly all actives have a fitted effect of over 35% in size
LASV entry inh: inhibitors of Lassa virus binding or cell entry. Lassa virus pseudotype entry inhibition, cell reporter. Potency, µM (titrated, usually from 37.9 µM), for the others: top-dose activity change, negative = inhibition, most hits filed as inhibitors. hit rate 1.2% among 300,000. AID 540256; calls by dose curve; tested in HEK293 cells; also: potency is read from the fitted curve at half-maximal effect; % is scaled to controls: 0 for no effect and ±100 for the full control effect; nearly all actives have a fitted effect of over 50% in size
MARV entry inh: blocks Marburg virus binding to or entry into cells; Potency, µM (series often up to 37.8 µM), for inactives: at the top dose activity change, negative = inhibition, hits mostly inhibitors; hit rate 1.8% among 300,000; AID 540276; Marburg virus pseudotyped entry inhibition, cell reporter; calls by dose curve; tested in HEK293 cells; also: potency is read from the fitted curve at half-maximal effect; % is scaled to controls: 0 for no effect and ±100 for the full control effect
VACV Venus inh: inhibitors of vaccinia virus (Venus reporter); Vaccinia virus Venus reporter expression, fluorescence; Potency, µM (highest dose often 36.5 µM), for inactives: at the top dose activity change, negative = inhibition, usual class: inhibitors; hit rate 0.46% among 330,000; AID 720580; calls by dose curve; tested in A549 cells; also: potency is read from the fitted curve at half-maximal effect; % is scaled to controls: 0 for no effect and ±100 for the full control effect; nearly all actives have a fitted effect of over 30% in size
CHX counter: affects cycloheximide protein synthesis inhibition readout, counter-screen; hit rate 12% among 300,000; cell reporter, cycloheximide protein synthesis inhibition counterscreen; AID 2314; max response, %; in the data active = max response mostly above about 13%, no sharp cut-off; inactive = mostly below about 14%; also: read at 38.3 µM for the half of the compounds with a filed dose; 0% is about no effect
Shiga toxin inh: Shiga toxin inhibition; inhibition, % at 38.7 µM; Vero cells, Shiga toxin protein synthesis inhibition reporter; AID 2315; hit rate 9.2% among 290,000; in the data active = inhibition mostly above about 28%, no sharp cut-off; inactive = mostly below about 43%; also: 0% is about no effect
The depositor's hits bear a star; [ ] = another dose, or the depositor's remark. Many of the other results were omitted from the sample, so hits are more common in it than they were.

What do the screens show for `c1ccc2c(C3=NNC(=NC4CCCCC4)SC3)c[nH]c2c1`?
LASV entry inh: 2.2%; MARV entry inh: -0.3%; CHX counter: 35.7*; Shiga toxin inh: 26.3

Results for CC(C)(C)C1CCC2(CC1)NC(=S)N(c1ccccc1)N2 (stereo unspecified) ?
Vaccinia mCherry: -23.3%; LASV entry inh: -7.0%; MARV entry inh: -13.2%[46.1 µM]; VACV Venus inh: -12.6%; CHX counter: 23.8*; Shiga toxin inh: 42.4*

What do the screens show for `Cc1ccc(NC(=O)Cn2nnc(-c3ccccc3)n2)c(C)c1`?
Vaccinia mCherry: 5.1%; LASV entry inh: 15.6%[46.1 µM]; VACV Venus inh: 1.3%

Results for NS(=O)(=O)c1ccc(NC(=O)COC(=O)c2ccc(S(=O)(=O)N3CCOCC3)cc2)cc1 ?
Vaccinia mCherry: inactive; LASV entry inh: 9.5%[46.1 µM]; MARV entry inh: 1.8%[46.1 µM]; VACV Venus inh: 1.6%

Results for COCCCNC(=O)CN1C(=O)COc2ccc(S(=O)(=O)N3CC(C)CC(C)C3)cc21 (stereo unspecified) ?
Vaccinia mCherry: inconclusive; LASV entry inh: 10.3%[46.1 µM]; MARV entry inh: 13.0%[46.1 µM]; VACV Venus inh: -28.6%; CHX counter: 0.8; Shiga toxin inh: 1.8

How did CCOC(=O)c1cn2nc(Oc3ccc(C)cc3)ccc2n1 do in these assays?
Vaccinia mCherry: inactive; LASV entry inh: 19.7%; MARV entry inh: inconclusive; VACV Venus inh: -7.1%; CHX counter: 43.3*; Shiga toxin inh: 98.3*

Results for N#Cc1cc2c(nc1SCC(=O)Nc1ccc(C(F)(F)F)cc1)C1CCN2CC1 ?
Vaccinia mCherry: -16.1%[7.34 µM]; LASV entry inh: -2.5%[46.1 µM]; MARV entry inh: inconclusive; VACV Venus inh: -18.4%[7.34 µM]

How did Cc1ccc(CNC(=O)CCCn2c(=O)c3ccccc3n(CC(=O)C(C)(C)C)c2=O)cc1 do in these assays?
Vaccinia mCherry: -20.0%; LASV entry inh: inconclusive; MARV entry inh: 1.2%[46.1 µM]; VACV Venus inh: -10.2%

How did O=C(NCc1ccc(Cl)c(Cl)c1)c1cc(C2CCCCN2C(=O)c2ccccn2)on1 (stereo unspecified) do in these assays?
Vaccinia mCherry: 18.3%; VACV Venus inh: -7.0%

Results for Cc1ccc2[nH]c(C(=O)N/N=C/c3ccccc3O)c(C)c2c1 ?
Vaccinia mCherry: 3.55µM*; VACV Venus inh: inconclusive; CHX counter: 25.4*; Shiga toxin inh: 61.2*

How did CCOC(=O)c1ccc(NC(=O)c2nc(S(=O)(=O)Cc3ccccc3)ncc2Cl)cc1 do in these assays?
Vaccinia mCherry: inconclusive; LASV entry inh: inconclusive; MARV entry inh: 11.2µM*; VACV Venus inh: inconclusive; CHX counter: 14.4; Shiga toxin inh: 7.9

How did CC(=O)Nc1cc2c(=O)n(Cc3ccccc3)c(C)nc2cc1N1CCOCC1 do in these assays?
Vaccinia mCherry: -13.4%; LASV entry inh: 22.5%; MARV entry inh: 25.1%; VACV Venus inh: -2.0%; CHX counter: 17.3*; Shiga toxin inh: 35.6

How did Cc1ccc2c(=O)cc(C(=O)Nc3ccc(S(=O)(=O)N(C)Cc4ccccc4)cc3)oc2c1 do in these assays?
Vaccinia mCherry: -17.3%; LASV entry inh: 20.0%[46.1 µM]; MARV entry inh: -23.8%[46.1 µM]; VACV Venus inh: inconclusive

How did Cc1cc(NC(=O)c2ccc(COc3ccccc3Cl)o2)no1 do in these assays?
Vaccinia mCherry: inactive; LASV entry inh: -11.6%[46.1 µM]; MARV entry inh: inconclusive; VACV Venus inh: -5.9%; CHX counter: 12.4; Shiga toxin inh: 18.2

Results for COc1ccc(C(=O)Nc2nc(C)c(C(=O)N(C)C)s2)cc1OC ?
LASV entry inh: -13.4%; MARV entry inh: 24.4%; CHX counter: 30.0*; Shiga toxin inh: 16.2

What do the screens show for `CC(C(=O)NCc1ccc(Cl)cc1)n1ccc2cc(S(=O)(=O)N3CCCC3)ccc21` (stereo unspecified)?
Vaccinia mCherry: -21.9%; LASV entry inh: -15.0%[46.1 µM]; VACV Venus inh: -23.2%

Results for Cc1ccc(-c2nc3cnccn3c2Nc2ccc3c(c2)OCO3)cc1 ?
Vaccinia mCherry: inactive; VACV Venus inh: -13.3%; CHX counter: 2.7; Shiga toxin inh: 10.9

What do the screens show for `CCCN(Cc1cccs1)C(=O)Nc1ccc(F)c(Cl)c1`?
Vaccinia mCherry: -2.2%; LASV entry inh: 0.8%[46.1 µM]; MARV entry inh: -17.2%[46.1 µM]; VACV Venus inh: -6.5%

How did C/C(=N\NC(=O)COc1ccccc1-c1ccccc1)c1ccccn1 do in these assays?
Vaccinia mCherry: inconclusive; LASV entry inh: 5.62µM*; MARV entry inh: 3.98µM*; VACV Venus inh: inconclusive; CHX counter: -2.2; Shiga toxin inh: -4.0

What do the screens show for `O=C(COC(=O)c1ccc(O)cc1O)c1ccc2c(c1)OCO2`?
Vaccinia mCherry: -1.4%; LASV entry inh: -20.6%; MARV entry inh: -0.2%; VACV Venus inh: -8.2%; CHX counter: 76.2*; Shiga toxin inh: 92.3*

How did O=C(Nc1nnc([C@@H]2C[C@H](O)[C@@H](CO)O2)s1)NC1CCCCC1 do in these assays?
Vaccinia mCherry: 9.6%; VACV Venus inh: 10.0%

How did Cc1no[n+]([O-])c1COc1ccc(/C=N/n2nnnc2N)cc1 do in these assays?
Vaccinia mCherry: 14.1µM*; LASV entry inh: 9.4%; MARV entry inh: -29.3%; VACV Venus inh: inconclusive; CHX counter: -3.5; Shiga toxin inh: 25.0

Results for COc1ccc(CCn2c3c(c(=O)[nH]c2=S)CN(Cc2ccccc2)CN3)cc1OC ?
Vaccinia mCherry: -25.5%; VACV Venus inh: -17.9%

Results for Cc1ccc(-c2nc3cnccn3c2Nc2ccc3c(c2)OCCO3)o1 ?
Vaccinia mCherry: -14.8%; LASV entry inh: -0.1%; MARV entry inh: 0.0%; VACV Venus inh: -4.9%; CHX counter: 33.6*; Shiga toxin inh: 22.2*

Results for COc1ccc(N[C@H]2CC(=O)N(C)C2=O)cc1 ?
MARV entry inh: 4.2%

What do the screens show for `Cc1ccc(C(=O)CCC2CCCC2=O)cc1` (stereo unspecified)?
LASV entry inh: inconclusive; MARV entry inh: -18.8%; VACV Venus inh: -25.2%; CHX counter: 50.0*; Shiga toxin inh: 53.2*

How did Cc1ccc(Cc2cnc(NC(=O)C3=NCCN3)s2)cc1 do in these assays?
CHX counter: 4.3; Shiga toxin inh: 40.1

What do the screens show for `O=C(OCc1cn([C@@H]2C[C@H](c3ccc(Cl)cc3)N(CC3CCCCC3)C[C@H]2O)nn1)c1ccccc1`?
Vaccinia mCherry: -5.5%; VACV Venus inh: -20.1%

What do the screens show for `Cc1[nH]c2ccccc2c1C(=O)CSC(=S)N1CCOCC1`?
Vaccinia mCherry: -29.0%; LASV entry inh: 3.6%; MARV entry inh: inconclusive; VACV Venus inh: -28.2%; CHX counter: 16.7*; Shiga toxin inh: 83.8*

How did O=C(CSc1ccc(-c2ccccc2)nn1)c1cccs1 do in these assays?
Vaccinia mCherry: inactive; LASV entry inh: 17.7%; MARV entry inh: inconclusive; VACV Venus inh: -11.5%; CHX counter: 28.1*; Shiga toxin inh: 54.9

Screens deposited in PubChem BioAssay by National Center for Advancing Translational Sciences (NCATS).
